Measured values published in PubChem BioAssay (Tox21).
Inconclusive results are not listed. The source made the active and inactive calls. Unless noted, calls follow the shape of the dose curve; as a rule, active = well fitted curve in the direction sought with a large enough effect in the repeat runs; inconclusive = weak or mixed curves; inactive = no such curve, though single readings can be large; an effect the other way counts as inactive or inconclusive.

Key:
[1] = A CellTox Green Cytotoxicity Assay to monitor cytotoxicity in HEK293 cells - 16 hour (AID 1224888); also: nearly all actives have a fitted effect of over 35% in size
In short: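 Homogeneous no-lysis format: HEK293 cell suspension mixed with CellTox Green reagent, seeded, incubated 5 h at 37 C/5% CO2, then dosed by pintool with compound in DMSO.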

[2] = qHTS RealTime-Glo MT Cell Viability Assay in HepG2 cells - 0 hour (AID 1224889); also: nearly all actives have a fitted effect of over 50% in size
In short: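 HepG2 cells (600/well) were dispensed with RealTime-Glo reagents, incubated 5 h at 37 °C, then treated with compounds in DMSO for up to 40 h. Nonlytic NanoLuc luminescence reflecting viable cells was read at each stated time point.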

[3] = A CellTox Green Cytotoxicity Assay to monitor cytotoxicity in HepG2 cells - 8 hour (AID 1224890); also: nearly all actives have a fitted effect of over 45% in size
In short: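 Fluorescent DNA-binding dye, 600 HepG2 cells/well, 5 h preincubation then compound in DMSO; same plates read at 0–40 h, 37 C.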

[4] = qHTS assay to identify small molecule antagonists of the estrogen receptor alpha (ER-alpha) signaling pathway using the BG1 cell line in the presence of 0.1 nM 17-beta-estradiol - cell viability counter screen (AID 1259241); also: nearly all actives have a fitted effect of over 40% in size
In short: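 In this screen, hormone-deprived VM7Luc4E2 cells were seeded at 4,000 per well, dosed with compound and 0.1 nM estradiol final, and incubated 22 hr at 37C and 5% CO2; fluorogenic live-cell protease signal reported viability.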

[5] = target: Estrogen receptor (Homo sapiens) (UniProt P03372); test: qHTS assay to identify small molecule antagonists of the estrogen receptor alpha (ER-alpha) signaling pathway using the BG1 cell line in the presence of 0.1 nM 17-beta-estradiol (AID 1259244); also: nearly all actives have a fitted effect of over 50% in size
Estrogen receptor (Homo sapiens), sequence (P03372 whole entry, looked up): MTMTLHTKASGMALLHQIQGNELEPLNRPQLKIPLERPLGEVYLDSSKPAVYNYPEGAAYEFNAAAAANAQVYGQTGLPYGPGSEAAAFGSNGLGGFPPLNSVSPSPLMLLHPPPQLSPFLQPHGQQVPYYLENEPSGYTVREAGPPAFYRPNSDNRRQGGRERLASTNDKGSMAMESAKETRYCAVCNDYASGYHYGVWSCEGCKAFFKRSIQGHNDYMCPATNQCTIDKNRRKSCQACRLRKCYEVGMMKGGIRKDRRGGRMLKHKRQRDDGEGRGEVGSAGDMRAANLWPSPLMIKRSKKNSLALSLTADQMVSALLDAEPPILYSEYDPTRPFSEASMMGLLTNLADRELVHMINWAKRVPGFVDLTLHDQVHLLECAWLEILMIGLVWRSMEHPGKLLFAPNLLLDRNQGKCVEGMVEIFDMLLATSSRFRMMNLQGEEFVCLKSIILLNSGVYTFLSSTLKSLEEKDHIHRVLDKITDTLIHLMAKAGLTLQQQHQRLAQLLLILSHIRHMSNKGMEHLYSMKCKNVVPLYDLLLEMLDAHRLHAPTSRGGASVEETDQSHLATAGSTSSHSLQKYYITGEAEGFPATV
In short: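 Seeding of stripped-serum-adapted VM7Luc4E2 cells, 24 h attachment, compound transfer, then 0.1 nM final 17beta-estradiol; after 22 h incubation, ONE-Glo reagent and luminescence reading.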

[6] = qHTS assay to identify small molecule HDAC inhibitors (AID 1259364);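 also: wild-type HCT-116 cells with endogenous class I/II HDAC activity; top concentration of the series differs between compounds; nearly all actives have a fitted effect of over 45% in size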
In short: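 After a 2 hr compound incubation (37C, 5% CO2), HCT-116 cells seeded at 1,500/well the day before received HDAC-Glo reagent; signal read as luminescence after 30 min at room temperature.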

[7] = qHTS assay to identify small molecule HDAC inhibitors - cell viability counter screen (AID 1259365); also: series mostly up to about 92 µM; nearly all actives have a fitted effect of over 50% in size
In short: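 Measured quantity is CellTiter-Glo luminescence from wild-type HCT-116 cells after compound incubation of 2hr at 37C, 5% CO2; reagent developed 30min at room temperature.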

[8] = qHTS assay to identify small molecule agonists of the sonic hedgehog signaling (Shh) pathway - cell viability counter screen (AID 1259366); also: nearly all actives have a fitted effect of over 50% in size
In short: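 In quantitative high-throughput format, 3T3 Gli1-Luc cells were exposed to compounds for 24hr and multiplexed for viability using CellTiter-Fluor, incubated 1hr at 37C before the fluorescence read.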

[9] = qHTS assay to identify small molecule antagonists of the sonic hedgehog signaling (Shh) pathway - cell viability counter screen (AID 1259367); also: nearly all actives have a fitted effect of over 55% in size
In short: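 Conditioned medium drove Shh signaling in 3T3 Gli1-Luc cells exposed to compounds at 37C and 5% CO2. Viability was determined from CellTiter-Fluor fluorescence, with reagent incubated 1 hr after 23 hr of treatment.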

[10] = qHTS assay to identify small molecule agonists of the sonic hedgehog signaling (Shh) pathway (AID 1259368; calls by dose curve;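 also: NIH/3T3-derived 3T3Gli1-Luc cells carrying a stable Gli1-driven firefly luciferase reporter; series mostly up to about 92 µM; nearly all actives have a fitted effect of over 15% in size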)
In short: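 Stable NIH/3T3 Gli1-Luc reporter clone; 24 hr cpd exposure after a 4 hr settling period; luminescence endpoint.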

[11] = qHTS assay to identify small molecule antagonists of the sonic hedgehog signaling (Shh) pathway (AID 1259369; calls by dose curve; also: nearly all actives have a fitted effect of over 45% in size)
In short: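 Gli1 transcriptional reporter (firefly Luc) in NIH/3T3 background, conditioned-medium activated. 24hr exposure, luminescence endpoint.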

[12] = target: Estrogen receptor beta (Homo sapiens) (UniProt Q92731); test: qHTS assay to identify small molecule agonists of the estrogen receptor beta (ER-beta) signaling pathway (AID 1259377; active = well fitted activation curve with a large enough effect in the signal ratio in the repeat runs, not every such curve was filed as active; the % refers to the signal ratio)
Estrogen receptor beta (Homo sapiens), sequence (Q92731 whole entry, looked up): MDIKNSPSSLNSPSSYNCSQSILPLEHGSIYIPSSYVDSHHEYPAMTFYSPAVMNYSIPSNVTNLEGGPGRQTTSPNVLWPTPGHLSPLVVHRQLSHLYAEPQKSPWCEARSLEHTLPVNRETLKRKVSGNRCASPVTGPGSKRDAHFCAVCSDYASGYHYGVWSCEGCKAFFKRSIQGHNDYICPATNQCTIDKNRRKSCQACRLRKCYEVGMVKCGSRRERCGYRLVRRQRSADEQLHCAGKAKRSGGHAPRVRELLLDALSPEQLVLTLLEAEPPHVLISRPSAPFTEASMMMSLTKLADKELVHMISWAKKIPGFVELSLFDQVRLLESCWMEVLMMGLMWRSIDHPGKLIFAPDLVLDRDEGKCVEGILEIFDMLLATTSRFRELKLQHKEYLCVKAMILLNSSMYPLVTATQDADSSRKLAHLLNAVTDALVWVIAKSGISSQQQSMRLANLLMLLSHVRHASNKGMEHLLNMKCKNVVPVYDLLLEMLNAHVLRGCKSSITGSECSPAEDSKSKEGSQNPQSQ
In short: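 Reporter cells (HEK293T, ER-beta-UAS-bla) receive compounds or DMSO after a 6 hr pre-incubation. They then incubate 16 hr at 37C/5% CO2, and fluorescence from LiveBLAzer B/G substrate is measured after 2 hours at room temperature.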

[13] = target: Estrogen receptor beta (Homo sapiens) (UniProt Q92731); test: qHTS assay to identify small molecule antagonists of the estrogen receptor beta (ER-beta) signaling pathway (AID 1259378; active = well fitted inhibition curve with a large enough effect in the signal ratio in the repeat runs, not every such curve was filed as active; the % refers to the signal ratio)
In short: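 ER-beta-UAS-bla HEK293T (GripTite) cells in 2% charcoal-stripped FBS medium were preincubated 6 hr at 37C, dosed with compound, then stimulated with 1 nM E2 (final) for 16 hr; beta-lactamase reporter read by B/G FRET fluorescence after 2 hr substrate loading.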

[14] = qHTS assay to identify small molecule agonists of the androgen receptor (AR) signaling pathway in the presence of an antagonist - cell viability counter screen (AID 1259379);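 also: MDA-kb2 human breast cancer cells carrying an MMTV luciferase reporter; series mostly up to about 92 µM; nearly all actives have a fitted effect of over 25% in size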
In short: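 Counter screen for cell viability run in parallel with the AR agonist-mode luciferase assay. MDA-kb2 cells were co-treated with nilutamide (3.0uM final) and compounds, then incubated 16 hr at 37C, and CellTiter-Fluor fluorescence was measured.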

[15] = qHTS assay to identify small molecule agonists of the estrogen receptor beta (ER-beta) signaling pathway - cell viability counter screen (AID 1259380); also: nearly all actives have a fitted effect of over 30% in size
In short: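 In this qHTS counter screen, HEK293T cells carrying an ER-beta/UAS beta-lactamase reporter, grown in 2% charcoal-stripped FBS, received compound for 16 hr; ATP-based CellTiter-Glo luminescence was then read after 30 min at room temperature.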

[16] = qHTS assay to identify small molecule antagonists of the androgen receptor (AR) signaling pathway using the MDA cell line in the presence of 0.5 nM R1881 - cell viability counter screen (AID 1259242); also: nearly all actives have a fitted effect of over 45% in size
In short: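 Human breast carcinoma MDA-kb2 cells, cultured without CO2, receive compounds alongside 0.5 nM (final) R1881 agonist. After 16 hr at 37C, viability is taken as live-cell protease signal.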

[17] = target: Androgen receptor (Homo sapiens) (UniProt P10275); test: qHTS assay to identify small molecule antagonists of the androgen receptor (AR) signaling pathway using the MDA cell line in the presence of 0.5 nM R1881 (AID 1259243); also: nearly all actives have a fitted effect of over 50% in size
Androgen receptor (Homo sapiens), sequence (P10275 whole entry, looked up): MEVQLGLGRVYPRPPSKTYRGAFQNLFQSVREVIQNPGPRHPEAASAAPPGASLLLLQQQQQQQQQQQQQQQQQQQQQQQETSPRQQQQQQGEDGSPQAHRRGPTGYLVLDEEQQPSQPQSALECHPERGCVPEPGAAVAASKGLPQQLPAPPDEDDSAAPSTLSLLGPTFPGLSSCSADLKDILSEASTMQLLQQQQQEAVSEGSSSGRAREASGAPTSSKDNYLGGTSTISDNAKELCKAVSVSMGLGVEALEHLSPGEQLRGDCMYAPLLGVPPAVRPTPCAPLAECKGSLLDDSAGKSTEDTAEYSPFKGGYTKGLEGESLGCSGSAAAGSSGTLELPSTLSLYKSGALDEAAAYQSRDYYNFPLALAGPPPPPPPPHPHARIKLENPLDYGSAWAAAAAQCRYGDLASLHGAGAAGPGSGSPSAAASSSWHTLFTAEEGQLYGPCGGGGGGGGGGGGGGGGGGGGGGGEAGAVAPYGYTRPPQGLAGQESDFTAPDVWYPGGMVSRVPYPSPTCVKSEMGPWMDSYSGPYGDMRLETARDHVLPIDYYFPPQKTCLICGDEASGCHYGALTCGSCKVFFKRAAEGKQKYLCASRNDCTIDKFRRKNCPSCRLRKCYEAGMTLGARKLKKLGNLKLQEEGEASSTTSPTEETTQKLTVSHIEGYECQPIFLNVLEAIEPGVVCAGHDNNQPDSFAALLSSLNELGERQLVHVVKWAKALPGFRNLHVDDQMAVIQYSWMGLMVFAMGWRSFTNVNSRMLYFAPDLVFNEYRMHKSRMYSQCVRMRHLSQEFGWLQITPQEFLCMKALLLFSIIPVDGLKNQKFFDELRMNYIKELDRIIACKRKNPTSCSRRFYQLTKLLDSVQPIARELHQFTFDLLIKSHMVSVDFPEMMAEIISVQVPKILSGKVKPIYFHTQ
In short: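 Cells: MDA-kb2 (MMTV-luc). Stimulus: 0.5 nM R1881. Time: 16 hr, 37C, no CO2. Detection: ONE-Glo luminescence after 30 min at RT.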

[18] = qHTS assay to identify small molecule phospholipidosis (PLD) inducers (AID 1259344; active = well fitted curve in the direction sought with a large enough effect; an effect the other way counts as inactive or inconclusive)
In short: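 After 4 h attachment on collagen I, HepG2 cells were dosed with compound alongside LipidTOX Red, kept 24 h at 37 C, fixed, and imaged for lamellar phospholipid pits.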

[19] = target: Androgen receptor (Homo sapiens) (UniProt P10275); test: qHTS assay to identify small molecule agonists of the androgen receptor (AR) signaling pathway in the presence of an antagonist (AID 1259381; calls by dose curve; also: nearly all actives have a fitted effect of over 15% in size)
In short: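 AR antagonist background: nilutamide 3.0uM final. Cell line: MDA-kb2, MMTV-driven luciferase, responsive to both AR and GR. Exposure 16hr, 37C, no CO2; ONE-Glo luminescence.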
% is scaled to controls: 0 for no effect and ±100 for the full control effect.

O=C1c2ccccc2C(=O)c2cc(Cl)ccc21
inactive: activity change [1] -0.237% [at 6.97 µM, stronger effect = higher value] | activity change, negative = cytotoxicity [2] 1.38% [at 6.97 µM] | cytotoxicity increase [3] -0.731% [at 6.97 µM] | activity change, negative = cytotoxicity [4] 1.79% [at 8.39 µM] | activity change, negative = inhibition [5] 6.71% [at 8.39 µM] | activity change, negative = inhibition [6] -13.5% [at 8.39 µM] | activity change, negative = cytotoxicity [7] 6.08% [at 8.39 µM] | viability change, negative = cytotoxic [8] 3.28% [at 8.39 µM] | viability change, negative = cytotoxic [9] 1.09% [at 8.39 µM] | activity change [10] 1.3% [at 8.39 µM] | activity change, negative = inhibition [11] 20.2% [at 8.39 µM] | activation [12] 7.82% [at 8.39 µM] | activity, negative = inhibition [13] 3.18% [at 8.39 µM] | activity change, negative = cytotoxicity [14] 0.449% [at 8.39 µM] | activity change, negative = cytotoxicity [15] 1.14% [at 8.39 µM]

CCCCCCCCCCCCCBr
inactive: Potency [1] | Potency [2] | Potency [3] | outcome [4] | outcome [16] | outcome [7] | outcome [8] | outcome [9] | outcome [10] | Potency [11] | outcome [14] | outcome [15]

O=C[O][Al]([O]C=O)[O]C=O
inactive: Potency [1] | Potency [2] | Potency [3] | outcome [4] | outcome [16] | outcome [5] | outcome [7] | outcome [9] | outcome [10] | Potency [11] | outcome [14] | outcome [15]

COc1cc2c(cc1OC)C(=O)C(CC1CCN(Cc3ccccc3)CC1)C2 (stereo not given)
inactive: Potency [2] | Potency [3] | outcome [4] | outcome [16] | Potency [17] | outcome [5] | outcome [18] | outcome [7] | outcome [8] | outcome [9] | outcome [10] | Potency [12] | outcome [14] | outcome [15] | outcome [19]

Cn1c(=O)c2c(ncn2CCO)n(C)c1=O
inactive: Potency [1] | Potency [2] | outcome [4] | outcome [16] | outcome [18] | outcome [7] | outcome [8] | outcome [9] | outcome [10] | Potency [11] | Potency [12] | Potency [13] | outcome [14] | outcome [15]

OC1OCCOC1O (stereo not given)
inactive: Potency [1] | Potency [2] | Potency [3] | outcome [4] | outcome [16] | outcome [5] | outcome [8] | outcome [9] | outcome [10] | Potency [11] | outcome [14] | outcome [15]

CC1=C(C(=O)O)N2C(=O)[C@@H](NC(=O)[C@H](N)c3ccccc3)[C@H]2SC1
inactive: Potency [1] | Potency [3] | outcome [4] | outcome [16] | outcome [5] | outcome [18] | Potency [6] | outcome [7] | outcome [8] | outcome [9] | outcome [10] | Potency [11] | Potency [13] | outcome [14]

c1ccc2cnccc2c1
inactive: Potency [1] | Potency [2] | Potency [3] | outcome [4] | outcome [16] | outcome [5] | Potency [6] | outcome [7] | outcome [8] | outcome [9] | outcome [10] | Potency [11] | outcome [14] | outcome [15]

CC(C)COC(=O)c1ccccc1
inactive: Potency [2] | Potency [3] | outcome [4] | outcome [16] | Potency [17] | outcome [5] | outcome [7] | outcome [8] | outcome [9] | outcome [10] | Potency [11] | outcome [14] | outcome [15] | outcome [19]

C=CCCCC
inactive: Potency [1] | Potency [3] | outcome [4] | outcome [16] | outcome [5] | Potency [6] | outcome [7] | outcome [8] | outcome [9] | outcome [10] | Potency [11] | outcome [14] | outcome [15]
